# Screening results deposited in PubChem BioAssay by Sanford-Burnham Center for Chemical Genomics.
# Only some compounds are listed: those with a hit (about 2.6% of all), similar ones and a draw of the others.
# PABP polyA inh: PABP-poly(A) binding inhibition | P11940 | PABP-poly(A) RNA binding, fluorescence polarization | inhibition, % at 35 µM | 290,000 tested, 1% active | AID 2014;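 also: calls also rest on retests at 20 µM and on dose response follow-up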
# PABP1 MLLE inh: blocks PAM2 peptide binding to the PABP1 MLLE domain. 360,000 tested, 0.36% active. AID 588489. P11940. inhibition, % at 20 µM. GST-MLLE / FITC-PAM2 fluorescence polarization; in the data active = inhibition above about 35%, passing the limit was not always enough;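 also: plate controls were DMSO wells with GST-MLLE for no effect and wells lacking GST-MLLE protein for full effect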
# PHOSPHO1 block: PHOSPHO1 (human) inhibition; Q8TCT1; recombinant PHOSPHO1, absorbance phosphatase assay; inhibition, % at 13.3 µM; 290,000 tested, 1.1% active; AID 1565; in the data active = inhibition above about 60%
# CRFBP-R2 block: blocks CRF-induced signaling of the CRF-BP/CRF-R2 complex; inhibition, % at 11.8 µM; 350,000 tested, 0.59% active; HEK293 CRF-R2/CRF-BP, CRF-induced calcium fluorescence;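 active = inhibition of the ligand-induced calcium signal above about 50% at the single tested concentration, limit read from the data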
# eIF4H inh: inhibitors of RNA binding by human eIF4H; Q15056; eIF4H fluorescence polarization binding assay; inhibition, % at 35 µM; 290,000 tested, 0.94% active; AID 2012;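 also: calls also rest on retests at 20 µM and on dose response follow-up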
# The depositor's hits bear a star; ? = inconclusive; . = no result shown. Unless noted, no rule for the calls is given here.
SMILES,PABP polyA inh,PABP1 MLLE inh,PHOSPHO1 block,CRFBP-R2 block,eIF4H inh
O=C(O)C1=C[C@@H](c2ccc(Br)cc2)C[C@@H](OCc2ccc(CO)cc2)O1,1.3,0.5,21.9,75.8*,11.8
C/C(=N\NC(=O)c1cccc([N+](=O)[O-])c1)c1ccco1,?,10.2,-42.3,5.2,?
COc1cc(/C=N/NC(=O)c2cc(-c3ccco3)nc3ccccc23)cc(OC)c1O,?,-10.7,11.5,-0.4,?
CCN(c1ccc(NC(=O)COC(=O)C2CCN(c3ccc(C(F)(F)F)cn3)CC2)cc1)C(C)C,.,9.5,.,12.7,.
C=CCc1cc(Cl)ccc1OCCOCCNCCOC,-5.2,13.5,23.2,-11.6,-5.4
CCCNC(=O)c1cc(C2CCCN(C(=O)c3cc(F)ccc3C)C2)on1 (centres undefined),.,-0.2,.,.,.
CC(/C=C/c1ccccc1)=N\NC(=O)c1ccc2c(c1)OCCO2,-4.0,-0.6,-15.4,4.7,8.6
CC(C)CC1C(=O)N(Cc2cn(Cc3ccco3)nn2)CCS(=O)(=O)N1Cc1ccc(-c2cccc(N(C)C)c2)cc1 (centres undefined),.,-2.1,.,12.9,.
CC(=O)N1CCc2cc(N=NC3=C(O)CC(C)(C)CC3=O)ccc21,6.5*,-94.6,23.6,9.4,100.8*
O=C1NC(=O)N2CCSC2(Cc2ccccc2)N1 (centres undefined),.,41.2*,.,-15.6,.
COc1cc(CN2C[C@@H](CO)O[C@@H](n3cnc4c(NC(C)C)ncnc43)C2)cc(OC)c1OC,.,-3.3,.,.,.
CCOc1ccc(Cc2nnc(SCC(=O)Nc3c(C)cccc3C)[nH]c2=O)cc1,.,35.0,.,-11.0,.
C=CCc1cc(Cl)ccc1OCCOCCNC(C)(C)C,-11.5,-3.5,62.9*,-23.5,5.2
O=C(Nc1ccc2oc(-c3ccc(Cl)c(Cl)c3)nc2c1)c1ncn[nH]1,8.3*,0.0,15.2,-1.6,?
CCN(CC(=O)Nc1ccc2c(c1)OCCO2)C(=O)/C=C/c1ccc(OC)cc1OC,48.4,-4.5,62.4*,2.5,17.6
COc1ccc(/C=N/c2c(-c3ccco3)nc3ccccn23)cc1OC,?,47.3*,-19.0,-2.4,?
CCCCNC(=O)Nc1nc(SCC(=O)OCC)n[nH]1,3.2,10.8,30.4,-6.9,-6.1
Cc1cn([C@H]2C[C@H](O)[C@@H](CNCc3cccc(OC4CCCC4)c3)O2)c(=O)[nH]c1=O,.,6.1,.,-12.8,.
CCCCc1c(O)nc(SCCN(C)C)n(-c2ccccc2)c1=O,-12.8,37.8*,29.8,1.1,-14.3
Cc1nn(CC(=O)Nc2cccc(Cl)c2)c(=O)c2cc(-c3ccccc3)nn12,-3.3,11.5,64.7*,-4.1,-12.7
Cc1cc(/C=C2\SC(=S)NC2=O)c(C)n1C,17.3,-83.7,87.7*,-4.8,45.9
Cc1ccc(C)n1-c1cc(S(=O)(=O)N2CCOCC2)ccc1N1CCCC1,105.9*,1.2,-13.4,2.7,92.5*
CCOC(=O)C1=C(CSc2nc(-c3ccccc3)ccc2C#N)OC(N)=C(C#N)C1c1cccnc1 (centres undefined),?,-11.9,79.9*,-2.0,?
N/C(=N\OC(=O)c1ccccc1)C(Cc1ccccc1)C(=O)NOC(=O)c1ccccc1 (centres undefined),.,-10.4,.,7.8,.
O=C(N/N=C/c1ccc([N+](=O)[O-])o1)c1cc2c(ccc3ccccc32)o1,31.6*,-5.5,3.5,18.5,75.5
SMILES,PABP polyA inh,PABP1 MLLE inh,PHOSPHO1 block,CRFBP-R2 block,eIF4H inh
COc1ccc(C2=CC3=C(Br)C(=O)C(C)(OC(=O)c4ccc(Cl)nc4)C(=O)C3=CO2)cc1 (centres undefined),42.2*,.,-30.7,9.6,86.4
CC(=C\c1ccco1)/C=C1/SC(=S)N(CC(=O)O)C1=O,65.9*,2.6,21.9,3.8,87.0*
CCOC(=O)c1c(C)[nH]c(C)c1C(=O)COC(=O)/C=C/c1ccc(Cl)cc1,-8.2,-6.3,29.2,128.9*,-1.7
C[C@@H]1CN([C@H](C)CO)C(=O)CCCn2nncc2CO[C@@H]1CN(C)S(C)(=O)=O,.,5.3,.,-21.2,.
CCc1nc2ccc(C(=O)N3CCN(c4ccccc4)CC3)cn2c1N(C)CCCc1ccccc1,.,14.1,.,.,.
COCCN=C1Sc2nc3ccc(C)cc3cc2CN1Cc1ccco1,27.2,10.4,96.9*,12.4,6.4
O=C(NCC1CCCO1)c1ccc(S(=O)(=O)Nc2ccccc2F)cc1 (centres undefined),.,-9.9,.,-0.8,.
COc1ccc(OC)c(-c2c3c([nH]c(=S)c2C#N)CCCC3)c1,6.8,38.2,-27.4,8.6,0.1
COc1cccc(/C(C)=N/NS(=O)(=O)c2ccc(Cl)cc2)c1,9.7,2.4,-9.8,54.1*,-2.9
O=C(C[C@H]1C(=O)N(CCc2ccccc2)C[C@@H]1c1ccccc1)Nc1ccccc1,.,9.7,.,6.7,.
CCc1nc2ccc(C(=O)N(C)CCCN(C)C)cn2c1N(C=O)CCC(C)C,.,-1.5,.,.,.
C[C@@H]1CN([C@H](C)CO)C(=O)c2cc(Br)cnc2O[C@@H]1CN(C)Cc1ccc(F)cc1,.,15.6,.,-2.8,.
